Outcome data for 40 molecules are collected here from PubChem BioAssay (EPA / NIEHS).

Records with an inconclusive call do not appear. Activity calls are given as the source filed them. Rule for the calls: active = hit-call score of the fitted dose curve at least 0.9, where 1 is the maximum; inconclusive = response in the unintended direction; inactive = score below 0.9.

A short description of this test: ATG_XTT_Cytotoxicity: Cytotoxicity Assessment in the Attagene TRANS-FACTORIAL HepG2 Assay (AID 2283584). The gist of the method:
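24 h chemical exposure of reporter-transfected HepG2; XTT signal loss vs DMSO indicates cytotoxicity.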
Regarding `CC(C)CCCCCOC(=O)CCS`, the call was inactive.
`COC(=O)c1cc(Cl)ccc1[N+](=O)[O-]`: the outcome was inactive.
Under `COc1ccc([C@@H]2CC(=O)c3c(O)cc(O[C@@H]4O[C@H](CO[C@@H]5O[C@@H](C)[C@H](O)[C@@H](O)[C@H]5O)[C@@H](O)[C@H](O)[C@H]4O)cc3O2)cc1OC` stands “inactive”; under `O=C(Oc1ccccc1)c1ccc2ccccc2c1O`, “inactive”; under `Cc1oncc1C(=O)Nc1ccc(C(F)(F)F)cc1`, “inactive”.
Under `CC(=O)Oc1ccc(C(C)=O)cc1` stands “inactive”; under `CCCCCCCCC(=O)OCC`, “inactive”; under `CC1=NC(C)OC1C` (stereo not given), “inactive”.
The result for `CC1(C)O[C@@H]2C[C@H]3[C@@H]4C[C@H](F)C5=CC(=O)C=C[C@]5(C)[C@@]4(F)[C@@H](O)C[C@]3(C)[C@]2(C(=O)CO)O1` reads “inactive”; that for `CC(=O)Oc1ccc(C)cc1`, “inactive”; that for `O=C(O)c1ccccc1Nc1cccc(C(F)(F)F)c1`, “inactive”.
Consider `COCCCOCCCOC`, for which the call was inactive.
Consider `CC(=O)OCC(C)OC(C)=O` (stereo not given), for which the molecule was called inactive.
Under `COc1cc(NC(=O)CC(C)=O)c(OC)cc1Cl` stands “inactive”.
Under `CCN(CCO)c1cccc(C)c1` stands “inactive”; under `O=CN1CCCCC1`, “inactive”; under `O=[N+]([O-])C1(Br)COCOC1`, “inactive”.
Under `Nc1cccc(C(F)(F)F)c1` stands “inactive”.
With `COC(=O)C1=C(C)NC(C)=C(C(=O)OCC(C)C)C1c1ccccc1[N+](=O)[O-]` (stereo not given), the outcome was inactive.
Under `CCOC(=O)c1ccccc1C(=C1C=C(Br)C(=O)C(Br)=C1)c1cc(Br)c(O)c(Br)c1` stands “inactive”; under `CCCCCCOC(=O)C(C)CC` (stereo not given), “inactive”.
For the molecule `C=C(C)CCO`, the molecule was called inactive.
Under `CCc1ccc2c(c1)C(=O)c1ccccc1C2=O` stands “inactive”.
Under `CCc1nccnc1C` stands “inactive”; under `CCCCCCCCCCCCCCCCCC#N`, “inactive”; under `CC(=O)[C@@]1(O)CC[C@H]2[C@@H]3C[C@H](C)C4=CC(=O)C=C[C@]4(C)[C@@]3(F)[C@@H](O)C[C@@]21C`, “inactive”.
Under `Nc1ccc(Oc2ccc(N)c(N)c2)cc1` stands “inactive”; under `CCCOCCOCCOCCO`, “inactive”; under `O=C(c1ccc(O)cc1)c1ccc(O)cc1O`, “inactive”.
With `[Cl][In]([Cl])[Cl]`, the molecule was called inactive.
The result for `C=CCCCCCCCCC(=O)OCCCC` reads “inactive”; that for `O=C(O)Cc1c(Cl)ccc(Cl)c1Cl`, “inactive”; that for `C=C(C)C(=O)OCCOc1ccccc1`, “inactive”.
Under `COC(=O)c1sccc1S(N)(=O)=O` stands “inactive”.
The result for `Cc1ccccc1C` reads “inactive”; that for `c1ccc2c(c1)ccc1ncccc12`, “inactive”; that for `COc1cc(C)ccc1C(C)C`, “inactive”.
As for `CCC(CC)C(=O)O`, the molecule was classed as inactive.
The result for `CC(=O)OC1C2(C)CCC(C2)C1(C)C` (stereo not given) reads “inactive”; that for `CCc1c(C(=O)O)c(=O)cnn1-c1ccc(Cl)cc1`, “inactive”.
